HT1080NT lethal: kills 2HG-producing HT-1080-NT fibrosarcoma cells. HT-1080-NT fibrosarcoma viability, CellTiter-Glo ATP luminescence, 48 h. Potency, µM (top dose mostly 46.1 µM), without a hit: at the top dose activity, negative = less viability, most hits filed as cytotoxic. 360,000 compounds, 1.6% hits;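 note: NT is the 2HG producing partner of a matched IDH1 knockdown line; potency is the fitted concentration of half-maximal effect; 0% = DMSO-treated cells and -100% = media-only wells without cells; nearly all actives have a fitted effect of over 55% in size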
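A 48-hour cytotoxicity screen used HT-1080-NT cells plated 2 hours before compound delivery. ATP-based CellTiter-Glo luminescence measured viability, normalized to DMSO and no-cell controls.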
IL-1B inflam inh: inflammasome signaling inhibition, IL-1 beta readout | THP-1 LPS/ATP IL-1B secretion, AlphaLISA, 16 h; stronger effect = lower value | activity change, % at 57.5 µM | 360,000 compounds, 4.7% hits; in the data active = activity change below about -50%; inconclusive = mostly about -30% to -49%
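THP-1 cells pretreated 1 hr with compounds (up to 57.5 uM final), then stimulated with LPS (250 ng/mL final) plus ATP (1.25 mM final); secreted IL-1B measured by AlphaLISA after 16 hr, decreased signal indicating inhibition.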
HT1080 IDH1KD tx: kills HT-1080 cells with IDH1 knockdown; HT-1080 IDH1 knockdown viability, ATP luminescence, 48 h; Potency, µM (doses to about 46.1 µM), for the others: at the top dose activity, negative = toxicity, most hits filed as cytotoxic; 360,000 compounds, 2% hits; AID 686971;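 note: potency is the fitted concentration of half-maximal effect; 0% = DMSO wells and -100% = cell-free medium wells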
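After a 2 h attachment period, IDH1KD HT-1080 cells took pin-transferred compound for 48 h at 37 °C; ATP-based luminescence after 10 min room-temperature reagent incubation reported viability.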
DT40 TDP1 CPT: DT40-hTDP1 cell growth loss with CPT; chicken DT40 Tdp1-/-;hTDP1 cells + 20 nM CPT, ATP luminescence, 48 h; Potency, µM (highest dose often 46.2 µM), without a hit: at the top dose activity change, negative = growth inhibition, most hits filed as inhibitors; 420,000 compounds, 12% hits; note: potency is the fitted concentration of half-maximal effect; nearly all actives have a fitted effect of over 55% in size
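Chicken DT40 Tdp1-/- cells complemented with human TDP1, 400 cells/well, exposed to compounds plus 20 nM camptothecin for at least 48 h at 37 C; viability read as ATP content by CellTiter-Glo luminescence.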
ALOX12 inh: ALOX12 (human) lipoxygenase inhibition; AID 1671190; Potency, µM (top dose mostly 108 µM), for inactives: at the highest dose activity change, negative = inhibition, usual class: inhibitors; purified 12hLO, xylenol orange hydroperoxide absorbance; 580,000 compounds, 1.1% hits; note: potency is the fitted concentration of half-maximal effect
Target sequence (P18054 whole entry, looked up): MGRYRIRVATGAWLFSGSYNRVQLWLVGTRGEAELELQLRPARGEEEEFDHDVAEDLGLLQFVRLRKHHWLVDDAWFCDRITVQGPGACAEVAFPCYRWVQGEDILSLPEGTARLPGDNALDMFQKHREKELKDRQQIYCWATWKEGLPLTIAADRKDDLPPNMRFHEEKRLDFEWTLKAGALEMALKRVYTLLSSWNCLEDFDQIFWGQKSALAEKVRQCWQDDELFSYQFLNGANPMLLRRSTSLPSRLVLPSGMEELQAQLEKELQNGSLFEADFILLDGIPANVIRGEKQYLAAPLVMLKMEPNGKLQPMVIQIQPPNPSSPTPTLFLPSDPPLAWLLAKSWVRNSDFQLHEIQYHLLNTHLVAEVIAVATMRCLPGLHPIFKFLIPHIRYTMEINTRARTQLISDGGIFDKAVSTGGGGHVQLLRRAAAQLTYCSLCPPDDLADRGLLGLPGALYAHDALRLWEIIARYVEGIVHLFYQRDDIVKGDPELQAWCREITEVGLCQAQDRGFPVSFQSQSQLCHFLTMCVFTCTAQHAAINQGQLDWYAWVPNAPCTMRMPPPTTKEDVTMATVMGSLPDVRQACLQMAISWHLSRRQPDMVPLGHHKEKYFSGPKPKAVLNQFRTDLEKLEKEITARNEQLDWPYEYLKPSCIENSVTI
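Hydroperoxide product was detected by ferrous iron/xylenol orange as the 573 to 405 nm absorbance ratio. Arachidonic acid at 40 uM (final) was turned over for 30 min at room temperature by 150 nM human 12hLO, pH 7.0 Hepes buffer, after 15 min compound preincubation.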
TDP1 cell noCPT: qHTS for Inhibitors of human tyrosyl-DNA phosphodiesterase 1 (TDP1): qHTS in cells in absence of CPT; DT40 Tdp1-/- hTDP1 cells, no CPT, ATP luminescence, 48 h; 420,000 compounds, 15% hits; Potency, µM (doses to about 46.2 µM), inactives show at the highest dose activity change, negative = growth inhibition, actives largely listed as inhibitors; note: potency is the fitted concentration of half-maximal effect; nearly all actives have a fitted effect of over 55% in size
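Seeded 400 DT40-hTDP1 cells/well (vehicle DMSO, no 20 nM CPT); pinned compounds; ≥48 hr at 37 °C; CellTiter-Glo luminescence as viability measure.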
* hit, by the source's call; i = inactive; ? = inconclusive; . = not tested or not shown; [ ] = dose if it differs, or a comment. The entries come from a sample that favours hits as a whole. Unless noted, calls come from the whole dose curve; as a rule, active = well fitted curve in the direction sought with a large enough effect; inconclusive = small, poorly fitted or top-dose-only effect, or another doubt; inactive = no such curve, though single readings can be large; an effect the other way counts as inactive or inconclusive. Unless noted, % is set by controls: 0 for no effect and ±100 for the full control effect.

SMILES | HT1080NT lethal | IL-1B inflam inh | HT1080 IDH1KD tx | DT40 TDP1 CPT | ALOX12 inh | TDP1 cell noCPT
COc1cc(-n2cnnn2)cc(-n2ccnc2-c2cc3n(n2)CCCNC3)c1 | . | . | . | . | 141% | .
COC(=O)C1=C(C)NC(=O)NC1c1ccc(C(=O)OC)cc1 (stereo not drawn) | . | . | . | . | 6% | .
CCCNC(=O)CNC(=O)C1=NN(C)C(=O)CC1 | . | . | . | . | -6% | .
CCc1nc(SCC(=O)Nc2nnc(CC)s2)c2c(=O)n(C)c(=O)n(C)c2n1 | -1% | -10 | -3% | 6.5µM* | -14% | 8.2µM*
O=C(NCCc1ccccc1)c1nc(-c2cccc3[nH]ccc23)no1 | . | . | . | . | -34% | .
CCOC(=O)c1cc(-c2ccc(Cl)cc2)nc2c1c(C)nn2CCC#N | 3% | ? | 2% | ? | 3% | ?
Cc1c(C)n(CCN(C)C)c2ncn3nc(COc4ccc(Cl)cc4)nc3c12 | . | . | . | . | -22% | .
CC(C)NC(=O)C(=O)NCCc1c[nH]c2ccccc12 | . | . | . | . | 0% | .
CC1=C(C(=O)N(C(C)C)C(C)C)CC(CC(=O)NC2CC2)C(=O)N1CCC1=CCCCC1 (stereo not drawn) | 24% | 42 | 7% | 16µM* | 3% | ?
COc1cc(-c2noc(-c3cc(C4CC4)[nH]n3)n2)cc(OC)c1OC | . | . | . | . | -3% | .
O=C(Oc1ccccc1)N1CCC2(CC1)CN(c1ncccn1)C2 | . | . | . | ? | 3%[57.4 µM] | ?
CCOc1ccc(Cl)cc1-c1cc(C(=O)Nc2ccc(C(C)C)cc2)[nH]n1 | -24% | -9 | -25% | ? | 1% | 16µM*
Cc1ccc2c(c1)-n1c(nc3cc(F)ccc3c1=O)C(Cc1ccc(O)cc1)NC2=O (stereo not drawn) | . | . | . | . | -7% | .
Cc1ccccc1NC(=O)c1c(C)oc2ncnc(N3CCOCC3)c12 | . | . | . | . | -7% | .
COc1ccc(OC)c(Nc2cc(C)c3ccccc3n2)c1 | ? | -6 | ? | ? | 10% | ?
CCOC(=O)c1cnc2c(Cl)c(Cl)ccc2c1Nc1ccc(N(C)C)cc1 | . | . | . | -17% | ? | ?
O=C(Nc1ccncc1)c1ccc(Cl)c(S(=O)(=O)N2CCc3ccccc32)c1 | ? | ? | ? | 9.2µM* | 1% | 7.3µM*
O=C(Nc1cc(Cl)cc(Cl)c1)c1ccc(F)c(S(=O)(=O)NCc2ccccc2Cl)c1 | . | . | . | -99% | -27% | 10µM*
COC(=O)C1=C(C)N(Cc2ccc(C)cc2)C(=O)/C1=C\c1cc(OC)c(OC)c(OC)c1 | ? | -79* | 16µM* | ? | ? | 21µM*
COc1ccc(N(C)C2=NS(=O)(=O)c3ccccc32)cc1 | 12µM* | 44 | 23µM* | 3.7µM* | 46% | 2.6µM*
Nc1ncnc2c1ncn2[C@@H]1O[C@H](CNCc2ccc(OCC(=O)Nc3ccccn3)cc2)[C@@H](O)[C@H]1O | 3% | 9 | 4% | ? | 147% | -22%
Cc1ccc2c(=O)n3c(nc2c1)C(Cc1ccc(O)cc1)NC(=O)c1cc2ccccc2cc1-3 (stereo not drawn) | 5.2µM* | -3 | 6.5µM* | ? | -3% | 18µM*
CCOc1ccccc1Nc1nnc(SCC(=O)N(C)C2CCS(=O)(=O)C2)s1 (stereo not drawn) | 17% | -61* | 20% | -21% | 0% | ?
Cc1ccc(S(=O)(=O)N2CCCC2C(=O)Nc2nc3c(s2)CCCC3)cc1 (stereo not drawn) | -1% | -4 | -23% | ? | 0% | 23µM*
Clc1cc(Cl)c(N/N=C/c2c(Cl)cccc2Cl)c(Cl)c1 | . | . | . | . | 37% | .
CCN(CC)S(=O)(=O)c1cc(C(=O)Nc2ncn(Cc3ccccc3C)n2)c(Cl)cc1Cl | . | . | . | . | 53% | .
Cc1ccc(-c2cc(NC(=O)c3ccccc3[N+](=O)[O-])n[nH]2)cc1 | -11% | -5 | -10% | ? | 2% | 21µM*
CCN(CC)C(=O)CSc1nc2c(sc(=S)n2-c2ccccc2)c(=O)n1-c1ccccc1OC | -14% | -6 | -21% | 9.2µM* | 0% | ?

Bioassay records deposited in PubChem by National Center for Advancing Translational Sciences (NCATS).
